Measurements as given in ChEMBL document CHEMBL3988442, “University of Dundee, Small-Polar-MMV Screening Library” (2021).
Among all 69,000 compounds or so, about 950 (1.4%) showed an effect of 50% or more. What follows is part of a selection rich in strong results, with near analogues and random picks from the rest.

tested on: Mycobacterium tuberculosis; experiment: Cornell M. t heat shock assay; type: functional, organism-based; set-up: dose or concentration left out as unconfirmed; note: in the data most compounds retested in dose-response had high values

Compound	Percent Effect [%]
Cn1cnc(S(=O)(=O)N2C[C@@H]3CC[C@H](C2)N(Cc2ccccn2)C3)c1	7.06
CC1(C(=O)N2CCOCC2)CN(Cc2ccccc2F)CCO1 (stereo not given)	10.07
Cc1nc(CNCC2CCCN2c2cccnn2)oc1C (stereo not given)	-4.447
COCC(=O)NCc1nn(CCN2CCCC2)c(=O)c2ccccc12	-7.005
Oc1nc(N2CCCC2)nc2c1CCN(Cc1ccsc1)CC2	-11.88
Cc1ncccc1NC(=O)[C@@H]1CCO[C@@H]2CCN(c3ccccc3)C[C@@H]21.O=C(O)C(F)(F)F.O=C(O)C(F)(F)F	12.9
CC(C)(C)c1nc(CN2CCc3onc(-c4cccc(F)c4)c3C2)no1	31.99
CCN1CCC2(CC1)OCCN2C(=O)c1ccc(OC)c(Cl)c1.Cl	7.471
CN(Cc1ccccc1)C(=O)CS(=O)(=O)Cc1ccc(Cl)c(Cl)c1	47.42
Cc1cc(NCc2ccc(O)cc2)n2nc(C)cc2n1	21.53
CC(C)CCN1CCc2cc(C(=O)N(C)C)c(NCC3CC3)nc2CC1.O=C(O)C(F)(F)F.O=C(O)C(F)(F)F	-33.33
CC(NCCN1CCC(N(C)C)CC1)c1ccc(F)cc1N(C)C (stereo not given)	-14.59
CS(=O)(=O)CC(=O)N1C[C@@H]2CN(Cc3ccoc3)CCO[C@@H]2C1	-0.05269
CC1CN(CC2CCCC2)CCN1c1ccc2nncn2n1 (stereo not given)	85.93
Cc1cnn(CC2CCCCN2CC(=O)Nc2c(C)n[nH]c2C)c1 (stereo not given)	-5.895
CC(C)NC(=O)c1cc2c(s1)CCN2C(=O)CN(C)C	-7.193
Cc1cc(C)n(CC2CCCN2Cc2ncc(C(C)(C)C)o2)n1 (stereo not given)	52.86
CCCN(Cc1ccccn1)Cc1ccccc1OC	31.04
CCOC(=O)CSc1nnc([C@@H](N)C(C)CC)o1.Cl (stereo not given in full)	-17.57
Cc1ccc2nnc(C(=O)NCC3CCCC3)nc2c1	103.3
O=C(CN1CCCC(c2ccn[nH]2)C1)Nc1nc2c(s1)CCC2 (stereo not given)	104
Cc1cc(N2CCOCC2)ccc1NC(C)c1nc(C(C)(C)C)no1 (stereo not given)	72.1
Cc1cc(CCC(=O)Nc2nncs2)nc(C2CCCN2)n1.Cl (stereo not given)	-11.36
Cn1ncc2c(=O)[nH]c(CN3CCCC3c3ccsc3)nc21 (stereo not given)	-12.54

Compound	Percent Effect [%]
Cc1ccc(C2CCCCCN2Cc2cn(C)nc2C)s1 (stereo not given)	11.6
c1ccc(-c2nc3c(c(NCc4nnc5n4CCC5)n2)CCNC3)cc1	-1.823
CC(C)CCOCCNC(=O)Nc1cc(C(F)(F)F)c[nH]c1=O	62.92
CC(C)COC(C)C(=O)NCCNC(=O)C(C)C (stereo not given)	-3.282
Cl.c1nnc(Nc2cncc(C3CCCN3)n2)s1 (stereo not given)	104.6
Clc1cncc(N2CCCC2c2nnc3n2CCCCC3)n1 (stereo not given)	-7.126
CCS(=O)(=O)N1CCOCC2(CCN(c3ccccn3)C2)C1.O=C(O)C(F)(F)F (stereo not given)	-24.76
CCC(C)[C@H](N)c1nnc(SCC(=O)Nc2ccc(Br)cc2)o1.Cl (stereo not given in full)	-9.343
COc1cc(C(=O)Nc2nc(C)no2)cc(OC)c1Br	104.3
CCn1ccnc1CNCC1CCCN1c1cccnn1 (stereo not given)	2.735
COCCN1CCCn2c(nc(Cn3cncn3)cc2=O)C1.O=C(O)C(F)(F)F	17.08
O=C(O)C(F)(F)F.O=C1COC2(CCN(c3ccccn3)CC2)CN1	64.38
CN(Cc1noc(C2CC2)n1)C1CCN(CCc2cnn(C)c2)C1 (stereo not given)	-5.5
C=C/C=c1\c(=C/C)oc2c(NCc3ccccc3)nc(C)nc12	104.3
COCC1c2c(cnn2CC2CC2)CCN1Cc1ccsc1.O=C(O)C(F)(F)F.O=C(O)C(F)(F)F (stereo not given)	-18.97
Cc1nnc(N2CCCC3(CN(Cc4nccs4)CCO3)C2)o1.O=C(O)C(F)(F)F.O=C(O)C(F)(F)F (stereo not given)	-34.51
Cc1cc2nc(C(C)C)cc(NCCNc3ncccc3C)n2n1	-16.57
CCc1c(C)nc(-n2nc(-c3cccs3)cc2N)[nH]c1=O	106.4
Cn1c(CCN2CCN(CCc3ccccc3)CC2)nc2ccccc21	5.82
Cc1cc(C)n(-c2cncc(NCCC(=O)NC(C)C)n2)n1	-1.343
O=C(NC[C@H]1OC[C@@H]2CCN(Cc3ccco3)C[C@@H]21)c1ccnnc1.O=C(O)C(F)(F)F	-10.06
Cc1noc(C)c1CN1CC[C@H]2[C@@H]1CCC(=O)N2CC1CCOCC1.O=C(O)C(F)(F)F	19.97
COc1ccccc1N1CCN(Cc2ncc(C)c(OC)c2C)CC1=O	18.05
CN(Cc1cccnc1)[C@@H]1CN(C(=O)c2ccno2)[C@@H]2CCCO[C@H]12.O=C(O)C(F)(F)F.O=C(O)C(F)(F)F	0.2387

Compound	Percent Effect [%]
Cc1ccc(N2CC[C@@H]3[C@@H]2CCN3Cc2ccsc2)nn1.O=C(O)C(F)(F)F.O=C(O)C(F)(F)F	-10.53
CC1(c2ccccc2)CCCN(Cc2cncn2C2CCCC2)C1 (stereo not given)	105.4
COC[C@]12COC[C@H]1CN(Cc1ccc3c(c1)OCO3)C2.O=C(O)C(F)(F)F	-2.808
Cn1cc(N2CC3(CCN(Cc4ccsc4)CC3)OCC2=O)cn1.O=C(O)C(F)(F)F	-18.04
CC(c1ccco1)N(C)Cc1cccc(C(=O)Nc2nccn2C)c1 (stereo not given)	105
CN1CCN(Cc2cccnc2)C(=O)C12CCN(Cc1ccco1)CC2.O=C(O)C(F)(F)F.O=C(O)C(F)(F)F.O=C(O)C(F)(F)F	5.064
O=C(O)C(F)(F)F.O=C1CCC2(CCN(Cc3ccc(F)cc3)CC2)N1Cc1ccccc1	1.967
c1nc(CCNc2nc(C3CC3)nc3c2CCNCC3)c[nH]1	-37.66
Cc1cccc(CN2C[C@@H]3CN(C(=O)c4cnoc4C)C[C@@H]3C2=O)n1.O=C(O)C(F)(F)F	-1.837
COc1ccc(CN2CCC3(CC2)NC(=O)CC3c2cnn(C)c2)cc1.O=C(O)C(F)(F)F (stereo not given)	-26.9
Cn1cncc1C(=O)N1CCOC2(COCCN(CC3CC3)C2)C1.O=C(O)C(F)(F)F (stereo not given)	41.2
CC(C)C(=O)N1CC[C@H]2N(C)CC[C@@]2(C(=O)N2CCCC2)CC1.O=C(O)C(F)(F)F	7.304
Cc1ccc(C(C)N(C)Cc2nc3c(cnn3C)c(=O)[nH]2)c(C)c1 (stereo not given)	-15.24
Cc1nc(CN2CCCC2Cn2cncn2)nc2ccccc12 (stereo not given)	19.17
COCC1CN(C(=O)Cc2cccs2)Cc2nnn(CC3CC3)c21 (stereo not given)	-31.31
Cc1cc(=O)[nH]c(-n2nc(C)c(CCC(=O)Nc3nc(C)cs3)c2C)n1	95.61
CC(=O)N1CCC(c2nc3ccc(NC4CCC4)cn3n2)CC1.O=C(O)C(F)(F)F	21.7
CO[C@@H]1CCN(Cc2ccoc2)C[C@@H]1Cc1ccccc1.O=C(O)C(F)(F)F	28.11
CCC(C)N1Cc2c(C(=O)N3CCOCC3)nn(C)c2C1.O=C(O)C(F)(F)F (stereo not given)	-5.344
c1ccc(Cc2nc(CNCCn3cccn3)cs2)cc1	96.34
COc1ccc(CN2CC(=O)N(c3ccc(C)cc3)CC2C)cc1O (stereo not given)	-4.116
OC1(CN2CCCCC2)CCN(Cc2c[nH]c(CC3CCCC3)n2)C1 (stereo not given)	56.92
Cc1nnc(CN(C)C2CCCN(Cc3noc(C4CC4)n3)C2)o1 (stereo not given)	-4.888
CC(C)NC(=O)[C@H]1C[C@H]2OCC[C@H]2N(Cc2ccc3ccccc3n2)C1.O=C(O)C(F)(F)F.O=C(O)C(F)(F)F	-9.211

Compound	Percent Effect [%]
Cl.Cl.c1cnc(NCc2cncc3c2CCN(CC2CC2)C3)nc1	-5.572
O=C(CCc1ccco1)Nc1cc(C(F)(F)F)c[nH]c1=O	-7.508
Clc1ccccc1CCN1CCN(c2ccc3nncn3n2)CC1	33.42
CN(Cc1noc(C2CC2)n1)C1CCN(Cc2ccncc2)C1 (stereo not given)	51.32
O=C(CCN1CCCN(c2nccs2)CC1)Nc1ccccc1	-8.927
CCCN(C(=O)c1cccnc1)c1nc2c(s1)CCc1c-2cnn1C	19.23
O=C(O)CCC(=O)Nc1nn(Cc2ccccc2Cl)cc1Cl	2.15
Cc1nc(N)cc(N2CCCC(COc3cccc(F)c3)C2)n1 (stereo not given)	95.51
Cc1cc(NCCNc2cccnc2)nc(N)n1	-13.91
Cc1ccc(C(=O)N2CCC3(CC2)CN(CCN(C)C)C(=O)O3)c(F)c1	97.5
CN(C)CCN1CC[C@@H]2O[C@@H](COCC(=O)N3CCCC3)CC[C@@H]21.O=C(O)C(F)(F)F.O=C(O)C(F)(F)F	-33.31
CC(C)Nc1nc(C(=O)Nc2ccccn2)cs1	9.074
O=C(O)C(F)(F)F.O=C1NCCN(CC2CC2)C12CCN(Cc1ccccc1)CC2	-29.41
O=C(O)C(F)(F)F.O=C(O)C(F)(F)F.O=C(O)C(F)(F)F.O=C1C[C@H]2[C@@H](CCN2Cc2ccccn2)N1CCN1CCOCC1	-15.17
CC[C@H]1CN2CC[C@H]1C[C@@H]2CNCc1ccc(OC(F)(F)F)cc1	100.5
O=C(Nc1cccnc1)[C@H]1C[C@@H]2CN(C(=O)NC3CCCC3)C[C@H]1O2	-0.1164
Cc1cc(CCC(=O)N(C)C)nc(C2CCCCN2)n1.Cl.Cl (stereo not given)	-7.222
O=C(O)CC(O)(CC(=O)O)C(=O)O.c1ccc([C@@H]2CN(Cc3cccnc3)C[C@H]2c2cc[nH]n2)cc1	-3.502
Cn1cnc(S(=O)(=O)N2CC3(CCN(Cc4ccncc4)C3)C2)c1.O=C(O)C(F)(F)F.O=C(O)C(F)(F)F.O=C(O)C(F)(F)F	36.02
CC(C)N1CCCCC1c1nc(N(C)C)ncc1I.Cl (stereo not given)	-21.57
O=C(O)C(F)(F)F.O=C(O)C(F)(F)F.O=C1Nc2ccccc2C12CCN(Cc1ccccn1)CC2	-17.02
Cc1nc(CN2CCCC2c2noc(C3CC3)n2)nc2ccccc12 (stereo not given)	27.9
Cc1ncc(CNCC(C)O)c2cc(C(=O)c3ccc(Br)cc3)oc12.Cl (stereo not given)	10.59
